# Source: the supplement of paper PMC11006884
# The full data set covers some 6,500 targets. This sample favours those with a hit. About 2% of all pairs of compound and target were hits. Unmarked numbers belong to inactive results.
# Compound: COC(=O)C#Cc1ccccc1 [methyl 3-phenylpropiolate]
# Assay: log2 ratio of iodoacetamide-alkyne labeling of the cysteine site, DMSO over compound (competition); higher = stronger covalent engagement of the cysteine by the compound, active = 1 or more
# Conditions: 500 µM; treatment time 1 h; system: HEK293T cell lysate
# In short: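 For each cysteine, the log2 competition ratio is mean control-channel reporter intensity over mean compound-channel reporter intensity. HEK293T lysate (2 mg/mL) was exposed to vehicle or electrophile (500 µM, 1 h, ambient temperature), labelled with iodoacetamide alkyne (1 h), clicked to sCIP-TMT reagents, digested overnight with trypsin at 37 °C, streptavidin-enriched and analysed by Orbitrap Eclipse LC-MS/MS with FAIMS and FragPipe. Cysteines quantified in only one of three replicates, each with duplicate channels, were excluded.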
# Sequence of UniProt Q9NX05 (Q9NX05 whole entry): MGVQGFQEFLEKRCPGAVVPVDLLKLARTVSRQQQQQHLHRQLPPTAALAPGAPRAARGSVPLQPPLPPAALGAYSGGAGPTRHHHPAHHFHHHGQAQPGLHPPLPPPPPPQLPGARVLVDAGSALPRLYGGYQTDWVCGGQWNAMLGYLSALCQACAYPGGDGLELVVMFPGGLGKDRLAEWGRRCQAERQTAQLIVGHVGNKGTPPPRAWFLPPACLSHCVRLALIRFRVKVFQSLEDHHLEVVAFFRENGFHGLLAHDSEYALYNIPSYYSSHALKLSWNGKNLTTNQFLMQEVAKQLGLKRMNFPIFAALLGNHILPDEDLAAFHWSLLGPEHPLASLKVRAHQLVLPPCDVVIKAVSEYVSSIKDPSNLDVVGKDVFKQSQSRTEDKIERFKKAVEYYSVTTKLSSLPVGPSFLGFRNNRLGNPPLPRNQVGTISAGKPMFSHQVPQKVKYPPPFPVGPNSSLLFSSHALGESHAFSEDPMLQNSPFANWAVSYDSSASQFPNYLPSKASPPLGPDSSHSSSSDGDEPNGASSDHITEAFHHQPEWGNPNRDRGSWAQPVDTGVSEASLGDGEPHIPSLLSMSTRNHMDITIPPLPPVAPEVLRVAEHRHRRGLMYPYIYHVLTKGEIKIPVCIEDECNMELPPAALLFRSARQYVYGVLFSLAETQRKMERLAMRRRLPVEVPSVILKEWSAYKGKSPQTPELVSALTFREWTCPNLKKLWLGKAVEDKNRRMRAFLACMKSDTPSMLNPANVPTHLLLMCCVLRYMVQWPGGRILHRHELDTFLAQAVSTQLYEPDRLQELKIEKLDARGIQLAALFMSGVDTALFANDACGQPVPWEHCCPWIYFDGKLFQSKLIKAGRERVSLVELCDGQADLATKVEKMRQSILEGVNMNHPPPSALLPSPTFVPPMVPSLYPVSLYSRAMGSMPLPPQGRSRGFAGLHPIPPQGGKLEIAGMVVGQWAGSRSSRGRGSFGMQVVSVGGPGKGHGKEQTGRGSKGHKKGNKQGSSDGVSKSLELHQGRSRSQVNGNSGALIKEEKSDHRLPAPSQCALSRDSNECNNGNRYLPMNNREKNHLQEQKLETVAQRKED
# Sequence of UniProt Q9BWD1 (Q9BWD1 whole entry, looked up): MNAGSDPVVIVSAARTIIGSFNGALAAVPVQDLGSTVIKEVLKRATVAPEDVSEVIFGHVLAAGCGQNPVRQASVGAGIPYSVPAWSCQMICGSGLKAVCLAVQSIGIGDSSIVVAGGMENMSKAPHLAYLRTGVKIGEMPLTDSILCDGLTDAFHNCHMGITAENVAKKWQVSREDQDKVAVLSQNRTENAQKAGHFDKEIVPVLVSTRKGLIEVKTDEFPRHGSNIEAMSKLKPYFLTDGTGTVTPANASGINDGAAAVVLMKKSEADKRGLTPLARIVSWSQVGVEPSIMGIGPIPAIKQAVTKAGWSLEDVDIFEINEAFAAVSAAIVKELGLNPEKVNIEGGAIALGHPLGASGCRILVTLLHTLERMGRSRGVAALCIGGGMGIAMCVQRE
# Sequence of UniProt Q9UMS0 (Q9UMS0 whole entry, looked up): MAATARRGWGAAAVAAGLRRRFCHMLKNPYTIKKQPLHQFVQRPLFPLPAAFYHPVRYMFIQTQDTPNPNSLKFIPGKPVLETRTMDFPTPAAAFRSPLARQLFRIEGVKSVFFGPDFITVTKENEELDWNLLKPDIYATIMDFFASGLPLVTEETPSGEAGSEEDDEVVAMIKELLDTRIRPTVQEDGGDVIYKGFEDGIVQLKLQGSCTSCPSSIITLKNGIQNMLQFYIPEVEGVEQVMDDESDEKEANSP
# Sequence of UniProt Q9UQ35 (Q9UQ35 whole entry, looked up): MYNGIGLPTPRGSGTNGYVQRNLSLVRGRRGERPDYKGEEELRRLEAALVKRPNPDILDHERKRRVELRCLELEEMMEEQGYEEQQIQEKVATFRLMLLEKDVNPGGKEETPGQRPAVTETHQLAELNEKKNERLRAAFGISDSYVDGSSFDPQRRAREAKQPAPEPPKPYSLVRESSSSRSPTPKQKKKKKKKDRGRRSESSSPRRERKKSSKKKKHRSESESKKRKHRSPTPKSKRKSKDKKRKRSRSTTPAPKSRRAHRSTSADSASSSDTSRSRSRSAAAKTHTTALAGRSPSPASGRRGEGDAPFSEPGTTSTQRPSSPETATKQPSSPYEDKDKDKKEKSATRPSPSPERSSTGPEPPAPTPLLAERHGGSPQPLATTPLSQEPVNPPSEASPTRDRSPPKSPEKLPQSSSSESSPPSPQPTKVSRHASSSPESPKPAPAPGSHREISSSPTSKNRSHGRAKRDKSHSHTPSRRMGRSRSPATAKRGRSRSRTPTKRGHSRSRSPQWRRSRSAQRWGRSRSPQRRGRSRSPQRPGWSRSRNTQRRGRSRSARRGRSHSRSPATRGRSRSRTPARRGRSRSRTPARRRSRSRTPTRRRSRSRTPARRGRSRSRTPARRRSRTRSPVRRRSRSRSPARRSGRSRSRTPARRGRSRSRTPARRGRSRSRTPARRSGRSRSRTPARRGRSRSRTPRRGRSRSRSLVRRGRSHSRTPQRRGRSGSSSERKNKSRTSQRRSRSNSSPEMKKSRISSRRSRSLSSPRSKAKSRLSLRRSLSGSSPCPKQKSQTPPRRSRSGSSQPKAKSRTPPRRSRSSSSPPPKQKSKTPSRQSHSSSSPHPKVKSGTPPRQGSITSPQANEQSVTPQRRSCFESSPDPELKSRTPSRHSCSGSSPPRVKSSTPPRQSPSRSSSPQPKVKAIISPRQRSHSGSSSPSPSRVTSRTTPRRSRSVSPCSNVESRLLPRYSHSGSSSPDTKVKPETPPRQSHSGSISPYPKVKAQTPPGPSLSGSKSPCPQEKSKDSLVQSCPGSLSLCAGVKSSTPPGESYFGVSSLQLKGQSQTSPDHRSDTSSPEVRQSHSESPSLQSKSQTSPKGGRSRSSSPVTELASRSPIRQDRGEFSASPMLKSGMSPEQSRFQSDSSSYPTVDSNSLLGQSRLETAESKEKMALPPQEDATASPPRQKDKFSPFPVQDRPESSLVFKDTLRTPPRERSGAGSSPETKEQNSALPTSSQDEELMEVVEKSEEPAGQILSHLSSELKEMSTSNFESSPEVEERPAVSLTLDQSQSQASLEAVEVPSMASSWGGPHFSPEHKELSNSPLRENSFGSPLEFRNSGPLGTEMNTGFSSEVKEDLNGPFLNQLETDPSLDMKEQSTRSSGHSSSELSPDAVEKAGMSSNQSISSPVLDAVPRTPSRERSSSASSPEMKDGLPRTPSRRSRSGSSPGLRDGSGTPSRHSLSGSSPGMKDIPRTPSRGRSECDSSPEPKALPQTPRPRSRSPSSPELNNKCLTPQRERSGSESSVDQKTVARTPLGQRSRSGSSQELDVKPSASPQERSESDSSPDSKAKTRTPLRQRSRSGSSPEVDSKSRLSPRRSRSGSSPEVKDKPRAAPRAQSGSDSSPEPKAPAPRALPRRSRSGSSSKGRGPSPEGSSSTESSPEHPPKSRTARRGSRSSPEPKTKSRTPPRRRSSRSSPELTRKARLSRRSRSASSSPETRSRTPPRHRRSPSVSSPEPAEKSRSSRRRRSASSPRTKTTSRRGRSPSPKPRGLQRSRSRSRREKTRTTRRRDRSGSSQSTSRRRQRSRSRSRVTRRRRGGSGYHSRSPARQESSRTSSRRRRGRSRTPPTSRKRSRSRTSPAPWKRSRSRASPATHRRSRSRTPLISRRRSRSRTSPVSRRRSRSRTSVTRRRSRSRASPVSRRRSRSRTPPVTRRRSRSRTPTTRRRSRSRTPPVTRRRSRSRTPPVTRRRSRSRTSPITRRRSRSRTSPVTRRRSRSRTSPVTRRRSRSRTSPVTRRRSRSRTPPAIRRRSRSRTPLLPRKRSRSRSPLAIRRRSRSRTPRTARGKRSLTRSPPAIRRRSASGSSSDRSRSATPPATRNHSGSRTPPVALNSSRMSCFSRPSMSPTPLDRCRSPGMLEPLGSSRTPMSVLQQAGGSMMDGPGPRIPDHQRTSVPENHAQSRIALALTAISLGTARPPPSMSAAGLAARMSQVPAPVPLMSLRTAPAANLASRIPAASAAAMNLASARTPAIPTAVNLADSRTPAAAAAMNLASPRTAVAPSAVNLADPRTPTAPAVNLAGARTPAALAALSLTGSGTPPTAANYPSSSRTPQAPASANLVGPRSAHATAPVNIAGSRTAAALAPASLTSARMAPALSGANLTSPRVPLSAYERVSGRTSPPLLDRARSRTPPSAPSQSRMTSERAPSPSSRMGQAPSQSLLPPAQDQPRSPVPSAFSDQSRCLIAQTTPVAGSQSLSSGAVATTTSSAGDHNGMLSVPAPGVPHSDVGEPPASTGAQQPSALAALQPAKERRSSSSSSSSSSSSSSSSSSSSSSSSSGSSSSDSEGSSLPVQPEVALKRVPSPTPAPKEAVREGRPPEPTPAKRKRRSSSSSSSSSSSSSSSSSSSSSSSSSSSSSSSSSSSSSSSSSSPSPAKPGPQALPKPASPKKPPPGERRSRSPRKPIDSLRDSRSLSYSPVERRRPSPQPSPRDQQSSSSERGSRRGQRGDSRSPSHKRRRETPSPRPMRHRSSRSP
# Sequence of UniProt Q9UBW8 (Q9UBW8 whole entry): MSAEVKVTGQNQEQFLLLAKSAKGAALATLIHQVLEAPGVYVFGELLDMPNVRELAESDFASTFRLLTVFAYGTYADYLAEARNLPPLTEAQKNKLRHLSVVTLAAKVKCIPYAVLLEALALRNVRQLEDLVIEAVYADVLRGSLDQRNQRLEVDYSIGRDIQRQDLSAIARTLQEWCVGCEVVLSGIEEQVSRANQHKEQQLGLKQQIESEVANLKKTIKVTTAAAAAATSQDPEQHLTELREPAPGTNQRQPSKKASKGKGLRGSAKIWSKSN
row,Target,log2 ratio of iodoacetamide-alkyne labeling
1,MLXIP C738 (UniProt Q9HAP2),-0.0833
2,NFU1 C210 (UniProt Q9UMS0),1.06 (active)
3,COPS7A C110 (UniProt Q9UBW8),0.0698
4,ACAT2 C360 (UniProt Q9BWD1),-0.0247
5,ZMYM2 C852 (UniProt Q9UBW7),0.581
6,AFG3L2 C525 (UniProt Q9Y4W6),0.198
7,NCDN C3 (UniProt Q9UBB6),1.66 (active)
8,ZYG11B C643 (UniProt Q9C0D3),0.222
9,RBM27 C776 (UniProt Q9P2N5),0.232
10,CCDC88C C1520 (UniProt Q9P219),1.15 (active)
11,OSBPL3 C203 (UniProt Q9H4L5),0.76
12,SRRM2 C1480 (UniProt Q9UQ35),0.319
13,UniProt Q9BYV8_C171,0.361
14,UniProt Q9UK61_C429,0.233
15,LIMD1 C305 (UniProt Q9UGP4),1.43 (active)
16,FAM120C C14 (UniProt Q9NX05),0.327
17,MDN1 C3492 (UniProt Q9NU22),0.35
18,NAT10 C489 (UniProt Q9H0A0),0.0616
